Inconclusive results are not listed. A call without a number means that no potency is given here. Activity calls are given as the source filed them. The call rests on the fitted dose curve; in most records, active means well fitted cell-killing curve with a large enough effect; inconclusive means small, poorly fitted or top-dose-only effect; inactive means flat fitted curve, though single readings scatter.
experiment: Cell Viability - NIH 3T3 (AID 541); conditions: NIH 3T3 cell viability, qHTS; activity change, negative = cytotoxicity: at 92.2 µM (top of the series); further: nearly all actives have a fitted effect of over 25% in size
From the text: NIH Chemical Genomics Center [NCGC]
NIH Molecular Libraries Screening Centers Network [MLSCN]
National Institutes of Environmental Health Sciences [NIEHS]
National Toxicology Program [NTP]
We have developed a 1536-well cell-based assay for quantitative high throughput screening (qHTS) against a number of cell lines to determine in vitro cytotoxicity of small molecules. This particular assay uses the NIH 3T3 fibroblast cell line which is established from NIH Swiss mouse embryo.
NCGC Assay Protocol Summary:
The CellTiter-Glo luminescent cell viability assay (Promega) is a homogeneous method to measure the number of viable cells in culture. The end point readout of this assay is based on quantitation of intracellular ATP, an indicator of metabolic activity, using the luciferase reaction. Luciferase catalyzes the oxidation of beetle Luciferin to oxyluciferin and light in the presence of ATP. The luminescent signal is proportional to amount of ATP present.
Using the CellTiter-Glo luminescent cell viability assay, the amount of cellular ATP was measured in the NIH 3T3 cell line with complete culture medium following compound treatment for 40 hours. The assay was performed in opaque white Kalypsys 1536-well plates. In the screen, tamoxifen and doxorubicin were used as positive controls. Library compounds were measured for their ability to cause acute toxicity in the cell line, as reflected by a decrease in intracellular ATP levels, in a concentration-dependent manner. […] AC50 values were determined from concentration-response data modeled with the standard Hill equation.
qHTS protocol for CellTiter Glo NIH 3T3 cellular assay
[Step] [Parameter] [Value] [Description]
1. Reagent; 5 uL; 1000 NIH 3T3 cells/well
2. Time; 5 hr; 37 °C incubation
4. Controls; 23 nL; Tamoxifen 0.34 uM to 100 uM & Doxorubicin 0.02 nM to 100 uM
5. Time; 40 hr; 37 °C incubation
6. Reagent; 5 uL; CellTiter Glo reagent
7. Time; 20 min; Room Temperature
8. Detection; Luminescence; Viewlux plate reader
Keywords: cell viability, cytotoxicity, NIH 3T3 cell line, luminescence, NTPHTS, NTPHTS_NCGC, NIEHS, EPA, DSSTox, MLSMR, MLSCN, NIH Roadmap, qHTS, NCGC
Potency means the concentration at half of the fitted maximal effect.

Question: With CC(=C/C=C/C(C)=C/C=C/C=C(C)/C=C/C=C(C)/C=C/C(=O)O)/C=C/C(=O)O as the compound, how does the Potency read?
Answer: The Potency was “inactive”.

Question: Which Potency does the source give for COCCOC(=O)c1ccccc1C(=O)OCCOC here?
Answer: Its Potency is “inactive”.

Question: Which Potency does the source give for C=Cc1ccccc1C=C here?
Answer: The Potency was “inactive”.

Question: With O=Cc1ccc(CO)o1 as the compound, how does the Potency read?
Answer: The Potency was “inactive”.

Question: With O=C1OC(=O)c2cc([N+](=O)[O-])ccc21 as the compound, how does the Potency read?
Answer: The Potency was “inactive”.

Question: With CCN(Cc1ccccc1)c1ccccc1 as the compound, how does the Potency read?
Answer: The Potency was “inactive”.

Question: Which Potency does the source give for BrC(Br)C(Br)Br here?
Answer: The Potency was “inactive”.

Question: Which Potency does the source give for O=Cc1ccccc1Cl here?
Answer: The Potency was “inactive”.

Question: For O=C(O)c1ccccc1C(=O)O, which Potency is on record?
Answer: Its Potency is “inactive”.

Question: Which Potency does the source give for CC/C=C1/OC(=O)c2ccccc21 here?
Answer: Its Potency is “inactive”.

Question: Which Potency does the source give for CCN(CC)c1cccc(O)c1 here?
Answer: Its Potency is “inactive”.

Question: For C=Cc1ccccn1, which Potency is on record?
Answer: Its Potency is “inactive”.

Question: Which Potency does the source give for Nc1cccc(C(F)(F)F)c1 here?
Answer: Its Potency is “inactive”.

Question: For Cc1cscn1, which Potency is on record?
Answer: Its Potency is “inactive”.

Question: Which Potency does the source give for CNc1ccccc1 here?
Answer: Its Potency is “inactive”.

Question: For CCC=O, which Potency is on record?
Answer: Its Potency is “inactive”.

Question: Which Potency does the source give for CC(=O)c1cccc([N+](=O)[O-])c1 here?
Answer: Its Potency is “inactive”.

Question: With O=c1[nH][nH]c(=O)c2cc([N+](=O)[O-])ccc12 as the compound, how does the Potency read?
Answer: Its Potency is “inactive”.

Question: For O=Cc1cccc(Br)c1, which Potency is on record?
Answer: The Potency was “inactive”.

Question: For c1ccc(Nc2ccccc2)cc1, which Potency is on record?
Answer: Its Potency is “inactive”.

Question: With C=CCCCCCCC=C as the compound, how does the Potency read?
Answer: The Potency was “inactive”.

Question: For COC(=O)CCC(=O)OC, which Potency is on record?
Answer: Its Potency is “inactive”.

Question: For Cc1cccc([N+](=O)[O-])c1C(=O)O, which Potency is on record?
Answer: Its Potency is “inactive”.

Question: Which Potency does the source give for CC(C)CO here?
Answer: Its Potency is “inactive”.

Question: With O=C(O)/C=C/C(=O)O as the compound, how does the Potency read?
Answer: Its Potency is “inactive”.

Question: Which Potency does the source give for CC(C)=CCl here?
Answer: Its Potency is “inactive”.

Question: With CCCCCO as the compound, how does the Potency read?
Answer: The Potency was “inactive”.

Question: For CCC(C)=O, which Potency is on record?
Answer: Its Potency is “inactive”.

Question: With CC(C)N(C)C as the compound, how does the Potency read?
Answer: Its Potency is “inactive”.

Question: For CCCC(C)CO (stereo not given), which Potency is on record?
Answer: The Potency was “inactive”.

Question: Which Potency does the source give for CSCCC=O here?
Answer: Its Potency is “inactive”.

Question: For CC(=O)Nc1cccc(N)c1, which Potency is on record?
Answer: The Potency was “inactive”.

Question: Which Potency does the source give for Cc1ccc(C)c(N)c1 here?
Answer: The Potency was “inactive”.

Question: With c1ccc2c(c1)ccc1ncccc12 as the compound, how does the Potency read?
Answer: Its Potency is “inactive”.

Question: With COC(=O)CS as the compound, how does the Potency read?
Answer: Its Potency is “inactive”.

Question: Which Potency does the source give for Cc1ccc2oc(=O)ccc2c1 here?
Answer: The Potency was “inactive”.

Question: With CCN(C(=O)N(CC)c1ccccc1)c1ccccc1 as the compound, how does the Potency read?
Answer: Its Potency is 7.94 µM (active).

Question: Which Potency does the source give for CC(=O)Nc1ccc(C)cc1 here?
Answer: Its Potency is “inactive”.

Question: With O=[N+]([O-])c1cccc(Cl)c1 as the compound, how does the Potency read?
Answer: Its Potency is “inactive”.

Question: Which Potency does the source give for CC(=O)Nc1ccccc1C here?
Answer: Its Potency is “inactive”.
